Assay outcomes from PubChem BioAssay.
12-LOX inh – inhibitors of human 12S-lipoxygenase ALOX12 | purified 12hLO, xylenol orange hydroperoxide absorbance | Potency, µM (highest dose often 108 µM), without a hit: at the top dose activity change, negative = inhibition, actives largely listed as inhibitors | 580,000 compounds, 1.1% hits; note: % is set by controls: 0 for no effect and ±100 for the full control effect
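Purified human 12hLO (150 nM final) in 25 mM Hepes, 0.01% Triton X-100, pH 7.0 was preincubated 15 min at room temperature with compound. Then 40 uM arachidonic acid was added, 30 min. Hydroperoxide was read by Fe-XO absorbance ratio 573/405 nm.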
HP1b binding inh – blocks HP1-beta chromodomain binding to methylated histone tails; P83916; AlphaScreen HP1-beta / biotin-H3K9me3 peptide binding; Potency, µM (series often up to 114 µM), inactives show at the top dose activity change, negative = inhibition, usual class: inhibitors; 390,000 compounds, 0.56% hits; note: nearly all actives have a fitted effect of over 70% in size
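Compound inhibition of the preformed complex between 50 nM HP1-beta and 50 nM biotinylated H3K9me3 peptide was read by AlphaScreen. Buffer was PBS pH 7.4 with 0.01% Tween-20. Incubations ran 30 min at room temperature, with 10 ug/mL donor/acceptor beads.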
BAZ2B inh – inhibitors of human BAZ2B bromodomain; Q9UIF8; AlphaScreen BAZ2B-H3K14Ac peptide displacement; Potency, µM (top dose mostly 114 µM), for the others: at the top dose activity change, negative = inhibition, usual class: inhibitors; 360,000 compounds, 4.4% hits; AID 504333; note: % is set by controls: 0 for no effect and ±100 for the full control effect; nearly all actives have a fitted effect of over 60% in size
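AlphaScreen displacement of biotin-H3(5-23)K14Ac peptide (50 nM final) from BAZ2B (50 nM final) in PBS pH 7.4, 0.01% Tween-20; complex preformed 30 min RT, then compounds (top 110 uM) 30 min RT, beads 20 min dark.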
PLK1 PBD inh – PLK1 (human) polo-box domain binding inhibition | Plk1 PBD binding of FITC phosphopeptide, fluorescence polarization | 360,000 compounds, 2.8% hits | Potency, µM, for the others: max response, negative = inhibition, actives largely listed as inhibitors | P53350; note: series mostly up to about 57 µM; % is set by controls: 0 for no effect and ±100 for the full control effect; nearly all actives have a fitted effect of over 65% in size
JMJD2A Tudor – blocks the human JMJD2A Tudor domain; O75164; AlphaScreen JMJD2A-Tudor / H3K4me3 peptide binding; Potency, µM (doses to about 114 µM), without a hit: at the top dose activity change, negative = inhibition, hits mostly inhibitors; 390,000 compounds, 4.4% hits; AID 504339; note: % is set by controls: 0 for no effect and ±100 for the full control effect; nearly all actives have a fitted effect of over 50% in size
G9a block – G9a (human) methyltransferase inhibition; Q96KQ7; G9a H3K9 monomethylation, AlphaScreen, 2 h; Potency, µM (top dose mostly 102 µM), without a hit: top-dose activity, negative = inhibition, most hits filed as inhibitors; 350,000 compounds, 8.8% hits; AID 504332; note: % is set by controls: 0 for no effect and ±100 for the full control effect; nearly all actives have a fitted effect of over 75% in size
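Compounds were preincubated with 20 nM G9a for 15 min, after which biotinylated H3K9 peptide (500 nM) and SAM (20 uM) started a 2 h room-temperature reaction. Monomethylated product was quantified by antibody-based AlphaScreen chemiluminescence.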
* marks the source's active call; other numbers are inactive results; ? = inconclusive; / = not tested or not shown; ! = repeats disagree; [ ] = dose if it differs, or a comment. Shown are actives, neighbours in structure and some others; about 9% of the full set was active somewhere. Calls come from the whole dose curve; as a rule, active = well fitted curve in the direction sought with a large enough effect; inconclusive = small, poorly fitted or top-dose-only effect, or another doubt; inactive = no such curve, though single readings can be large; an effect the other way counts as inactive or inconclusive. Potency is the fitted concentration of half-maximal effect.

SMILES | 12-LOX inh | HP1b binding inh | BAZ2B inh | PLK1 PBD inh | JMJD2A Tudor | G9a block
CC(NCC1COc2ccccc2O1)C1COc2ccccc2O1 (stereo not drawn) | ? | -3.6%[57 µM] | ? | ? | 3.98µM* | -26.9%
COc1ccsc1NC(=O)OCc1ccc(Cl)cc1 | ? | -16.3% | ? | 0.0% | ? | 50.1µM*
COc1cccc(OC)c1C(=O)Nc1nnc(-c2cccs2)s1 | -11.7% | -2.1% | -1.1% | 16.8µM* | -13.8% | /
COc1cc(C#Cc2c(-c3cncn3C)n(C)c3ccc(-c4ccc(CN5CCOCC5)cc4)cc23)cc(OC)c1 | 23.8% | 4.3% | / | 1.0% | 8.91µM* | /
CCOc1ccc(CN2CCCC(N3CCN(c4ccc(OC)cc4)CC3)C2)cc1 (stereo not drawn) | -4.6% | 2.2% | ? | -7.2% | ? | -7.5%
CCOC(=O)Oc1ccc2oc(=O)cc(C)c2c1 | 0.0% | 23.5% | 19.9% | -0.4% | -7.4% | -44.2%
CSc1nc(=S)cc(C)[nH]1 | ? | ? | 3.2% | 15µM* | 25.1µM* | /
N=c1c2c(-c3ccccc3)c(-c3ccccc3)n(Cc3ccco3)c2ncn1Cc1ccccc1 | 33.2% | 13.9% | 44.7µM* | -0.8% | -17.9% | -9.0%[12.7 µM]
CCCNC(=O)C(C)NC(=O)c1cc(-c2ccccc2)nc2ccccc12 (stereo not drawn) | 16.5% | / | / | / | / | /
c1ccc(-c2oc3ncnc(NCCCn4ccnc4)c3c2-c2ccccc2)cc1 | / | ? | 25.1µM* | 6.4% | 56.2µM* | ?
CN(CC1CCOCC1)C(=O)CC1C(=O)NCCN1CC(c1ccccc1)c1ccccc1 (stereo not drawn) | ? | 17.5% | -9.8% | -6.2% | -11.8% | 89.1µM*
Cc1cccnc1NC(=O)c1ccc2c(c1)OCO2 | -0.4% | 18.2% | -7.8% | -0.1% | 4.8% | -2.5%
O=c1[nH]c(CSc2nc3ccccc3s2)nc2ccccc12 | 1.8% | -3.8% | 1.6% | ? | -24.0% | ?
CC(C)(C)N(Cc1ccccc1)C(=O)CSc1ncn[nH]1 | -2.3% | 26.5% | -14.5% | -3.7% | -2.7% | -4.8%
CCc1nnc(NS(=O)(=O)c2ccc(NC(=O)/C=C/c3ccc(OC)cc3OC)cc2)s1 | ? | -3.2% | 56.2µM* | ? | ? | 14.8%[59 µM]
CC(C)(C)N1C(=O)c2ccc(C(=O)O)cc2C1=O | 0.0% | 27.4% | 0.9% | 2.3% | -5.2% | 55.5%[59 µM]
N=C1S/C(=C\c2ccc(-c3ccccc3C(=O)O)o2)C(=O)N1c1ccc2c(c1)OCO2 | 14.1µM* | 28.2µM* | 20µM* | 26.7µM* | 22.4µM* | 3.55µM*
CSc1ccc(CN2CCN(C(=O)c3ccncc3)CC2)cc1 | 2.3% | -0.7% | -12.5% | -18.2% | -5.6% | -3.3%
O=c1c2c(CO)c(-c3ccc(F)cc3)nn2ccn1Cc1ccc(OC(F)(F)F)cc1 | -2.0% | / | / | / | / | /
O=C(Nc1ccc(Cl)cc1)c1ccc2ncsc2c1 | / | 44.6% | 1.9% | -8.1% | 3.3% | 44.7µM*
COc1ccccc1S(=O)(=O)Cc1ccc(C(=O)NCc2ccc3c(c2)OCO3)o1 | 25.6% | 19.9% | 8.4% | -10.5% | -6.3% | 0.9%
COc1ccc(S(=O)(=O)Oc2c(OC)cc(C(=S)N3CCOCC3)cc2OC)cc1 | ? | -18.8% | -23.5% | 26.7µM* | -29.5% | 22.4µM*
COc1cc(OC)c(C2CC(=O)N3CN(C)CSC3=C2C#N)cc1OC (stereo not drawn) | 15.8µM* | -23.6% | -36.2% | 15µM* | 3.98µM* | 1.26µM*
CC1CCCCC12NC(=O)N(CC(=O)Nc1ccc(OC(F)F)cc1)C2=O (stereo not drawn) | -4.3% | 34.2% | / | 2.2% | -8.3% | /
O=C(NC(=S)Nc1cccnc1Cl)c1ccc(Cl)cc1 | ? | -4.2% | -19.6% | -18.4% | -3.5% | 39.8µM*
SMILES | 12-LOX inh | HP1b binding inh | BAZ2B inh | PLK1 PBD inh | JMJD2A Tudor | G9a block
COc1ccccc1CN1CCC2(CC1)CCN(C(C)=O)CC2 | -5.4%[57.4 µM] | / | / | / | / | 9.9%[12.7 µM]
COc1ccccc1CNC(=O)CSc1ccsc1[N+](=O)[O-] | -4.0% | 55.0% | ? | -24.4% | -26.1% | 50.1µM*
COc1ccc(C(=O)N2CCC3(CC2)OCC(C(=O)NC2CC2)N3C(=O)c2ccc(OC)cc2)cc1 (stereo not drawn) | 35.6% | / | / | / | / | /
COc1cccc(C2=NOC(C(=O)Nc3ccc4c(c3)OCO4)C2)c1OC (stereo not drawn) | 9.8% | 0.4% | -8.1% | -25.1% | -12.1% | 44.7µM*
S=c1[nH]nc(C2CCCCC2)o1 | ? | -2.9% | -13.3% | -27.9% | 20µM* | 28.2µM*
COc1ccc2nc(N(CCN(C)C)C(=O)c3ccc4ncsc4c3)sc2c1 | ? | / | / | 0.2% | / | /
